Compound activity (PubChem BioAssay)
Compounds with a hit are over-represented: about 0.78% of the library has one in this group of screens.
CCT modulator – cytosolic chaperonin activity modulation | purified chaperonin ATPase assay, HTRF ADP detection, 30 min | activity change, % (test concentration not listed), hits read low | 360,000 compounds, 0.3% hits; in the data active = activity change below about -30%; also: % is scaled to controls: 0 for no effect and ±100 for the full control effect
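We incubate TRiC, 40 or 20 nM final, with library compounds at 76 uM and 10 uM ATP for 30 min at 37 °C. ADP formed is detected with Transcreener HTRF reagents after 30 min at room temperature.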
PGK inhibitor – T. brucei PGK inhibition; P07378; PGK/GAPDH coupled, Kinase-Glo luminescence, 60 min; AID 602233; Potency, µM (top dose mostly 57.5 µM), without a hit: top-dose activity change, negative = inhibition, actives largely listed as inhibitors; 380,000 compounds, 0.043% hits; also: potency is read from the fitted curve at half-maximal effect; % is scaled to controls: 0 for no effect and ±100 for the full control effect; nearly all actives have a fitted effect of over 60% in size
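Recombinant glycosomal PGK reaction used 1,3-bisphosphoglycerate generated in-well by GAPDH (100nM final) in 100mM TEA pH 7.6, 5mM MgCl2, 0.01% Tween-20. After 60 minutes at room temperature, ATP was read by Kinase-Glo Plus luminescence end-point.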
PINK1 modulator – PINK1 expression modulation; PINK1 immunofluorescence, high-content cytometry, 24 h; Potency, µM (doses to about 76.6 µM), inactives show at the highest dose activation (PINK1 increase), actives largely listed as activators; 410,000 compounds, 0.2% hits; AID 624263; active = well fitted activation curve with a large enough effect; inconclusive = small, poorly fitted or top-dose-only effect; cell line not stated here; also: potency is read from the fitted curve at half-maximal effect; % of control where 0% means no effect; nearly all actives have a fitted effect of over 65% in size
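Stable cell line, 250 cells/well, 12 h attachment; compounds pinned at 5 concentrations, 24 h; CCCP control. Fixed with nuclear dye, primary antibodies 12 h at 10 degrees C, secondary plus cell stain; laser-scanning cytometer read.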
GLS inh – glutaminase GLS (human) inhibition; 410,000 compounds, 0.21% hits; O94925; Potency, µM (top dose mostly 45.5 µM), for the others: top-dose activity change, negative = inhibition, hits mostly inhibitors; GLS enzymatic activity, qHTS titration; AID 624170; also: potency is read from the fitted curve at half-maximal effect; % is scaled to controls: 0 for no effect and ±100 for the full control effect
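Assay buffer: 45 mM KH2PO4 pH 8.2, 0.02% Tween-20. hKGA acts on L-glutamine (1 mM solution added); product glutamate is reported by an oxidase/peroxidase Amplex Red coupling, with fluorescence taken at baseline and 30 min.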
PI4K2A block – PI4K2A (human) kinase inhibition; AID 1346378; activity change, negative = inhibition, % at 76.9 µM; Q9BTU6; 420,000 compounds, 0.13% hits; purified PI4K2A, ADP-Glo luminescence, 1 h; active compounds read low; in the data active = activity change below about -50%; inconclusive = mostly about -30% to -49%;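 also: -100% = wells without enzyme as full effect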
Target sequence (Q9BTU6 whole entry, looked up): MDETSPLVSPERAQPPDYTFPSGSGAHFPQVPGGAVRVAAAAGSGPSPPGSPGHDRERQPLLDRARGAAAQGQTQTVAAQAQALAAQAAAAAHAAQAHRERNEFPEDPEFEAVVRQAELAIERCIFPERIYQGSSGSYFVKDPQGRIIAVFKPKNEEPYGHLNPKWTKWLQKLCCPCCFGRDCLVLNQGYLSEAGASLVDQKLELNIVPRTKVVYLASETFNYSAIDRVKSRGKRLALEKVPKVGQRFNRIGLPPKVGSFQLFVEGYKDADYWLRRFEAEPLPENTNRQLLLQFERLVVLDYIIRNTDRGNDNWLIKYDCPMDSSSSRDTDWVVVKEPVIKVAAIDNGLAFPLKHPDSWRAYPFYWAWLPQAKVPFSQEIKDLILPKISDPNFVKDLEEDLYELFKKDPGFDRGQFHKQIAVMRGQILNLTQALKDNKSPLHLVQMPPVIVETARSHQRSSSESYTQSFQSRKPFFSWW
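In this quantitative HTS, ADP production by PI4K2A was quantified luminescently after 1 h at ambient temperature; 100 microM adenosine served as plate-quality control.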
Numbers without * were called inactive; i = inactive; u = inconclusive; x = no result given; ! = a repeat was not active; [ ] = remark or other dose. Unless noted, calls follow the shape of the dose curve; as a rule, active = well fitted curve in the direction sought with a large enough effect; inconclusive = small, poorly fitted or top-dose-only effect, or another doubt; inactive = no such curve, though single readings can be large; an effect the other way counts as inactive or inconclusive.

SMILES	CCT modulator	PGK inhibitor	PINK1 modulator	GLS inh	PI4K2A block
Cc1nc2scc(-c3ccccc3)c2c(=O)n1N=C1C=CC(=O)C=C1	-4	i	2%	3.2µM*	-8
Nc1c(C(=O)c2ccccc2)sc(Nc2ccc(Cl)c(Cl)c2)c1C(=O)Nc1ccccc1	x	-17%	16µM*	5%	1
COc1ccc(/C=C/c2sc3ccccc3[n+]2CCCCI)cc1OC	x	x	0%	x	x
CC[C@H](c1ccccc1)c1noc(CCN(CC)CC)n1	x	x	x	6%	x
Cc1cc(C(C)(C)C)cc(C)c1C[n+]1ccc2ccccc2c1	-3	-4%	45µM*	-7%	5
COc1ccc(OCC(=O)NNC(=O)c2cc3ccccc3o2)cc1	-67*	6%	2%	16%	2
CN(C)c1ccc(/C=C/c2sc3ccccc3[n+]2Cc2ccccc2)cc1	x	x	40µM*	x	x
O=C(NNC(=S)Nc1cccc(C(F)(F)F)c1)c1ccc(Cl)cc1Cl	-2	1%	u	4%	4
COc1ccc(CCc2nc(C)ccc2O)cc1	-67*!	17%	9%	24%	-3
Cc1ccc(O)c(CO)n1	-1	-2%	-2%	-7%	1
O=C1c2ccccc2-c2nnc(-c3ccccc3)cc21	0	u	3%	-2%	u
C=CC[C@@H](CC(=O)NCCO)C(=O)NC[C@H](OC(=O)[C@@H](CC=C)Cc1ccc(F)cc1)c1ccccc1	-3	i	1%	13%	-52*
COc1ccc(C(=O)O/N=C(\N)c2ccccc2)cc1	0	u	-1%	0%	-67*
O=C(NCc1nnc(SCc2ccccc2)n1-c1ccc(F)cc1)C12CC3CC(CC(C3)C1)C2	-68*	0%	u	0%	3
CO/N=C(/C(=O)N[C@@H]1C(=O)N2C(C(=O)OC(C)OC(C)=O)=C(COC(N)=O)CS[C@H]12)c1ccco1 (some centres undefined)	x	x	x	0%	x
CCOC(=O)c1nn2c(C(F)(F)F)cc(-c3ccc(OC)cc3)nc2c1Br	-33*	-20%	18%	-2%	2
O=C(O)Cn1c(=O)n(Cc2ccc(Br)cc2F)c(=O)c2ccc(Cl)cc21	x	x	x	x	0
Cc1ccccc1C(=O)NNC(=S)Nc1cccc(C(F)(F)F)c1	-2	4%	u	18µM*	-17
COc1ccccc1Cn1c(=S)[nH]c2cc(C(=O)NCCN(C)C)ccc2c1=O	2	7%	4%	10µM*	-2
COc1c(OC(C)=O)ccc(/C=C/c2ccc3cccc(OC)c3n2)c1[N+](=O)[O-]	-3	-2%	2%	12%	3
CCOc1ccc(-n2c(=S)sc3c(=O)[nH]c(SCC(=O)N4CCC(C)CC4)nc32)cc1	1	7%[11.5 µM]	-5%[38.3 µM]	7.1µM*	0
CO/N=C(\C(=O)O)c1csc(NC(=O)CCl)n1	x	x	x	x	-5
Cc1cccc(N(C(=O)c2nsc(Cl)c2Cl)C(C(=O)NC2CCCC2)c2ccc(O)cc2)c1C (centres undefined)	-2	2%	45µM*	-1%	1
COc1cc(CNc2ccc(N3CCN(C(C)=O)CC3)cc2)ccc1OCc1ccccc1	-2	0%	6%	13µM*	-6
O=C1O[C@H]2[C@@H](OC(O)[C@@H]2O)[C@H]1O (some centres undefined)	x	x	x	8%	x
SMILES	CCT modulator	PGK inhibitor	PINK1 modulator	GLS inh	PI4K2A block
Cc1nn(-c2ccc(F)cc2)c(C)c1CNC(=O)c1ccc(-n2cc(NC(=O)c3ccoc3)cn2)cc1	x	x	2%	x	x
CCn1c(C)nc2cc(S(=O)(=O)C(F)(F)C(F)C(F)(F)F)ccc21 (centres undefined)	-48*	2%	12%[38.3 µM]	-7%	-6
O=C(Nc1ccc(Cl)cc1)Nc1nnc(CSCc2ccc(Cl)cc2)s1	-1	i	11µM*	-1%	0
O=C(O)c1ccc(Cl)c(S(=O)(=O)NCC2CCCO2)c1 (centres undefined)	1	-6%	2%	10µM*	-15
CCN(Cc1ccccc1)S(=O)(=O)c1ccc(S(=O)(=O)N(Cc2ccccn2)Cc2ccco2)cc1	-1	-9%	11µM*	-2%	3
COC(=O)C1Sc2[nH]c(=O)sc2C2c3ccccc3OC(=O)C12 (centres undefined)	-4	-2%	x	x	1
CN(C1CCS(=O)(=O)C1)S(=O)(=O)c1cccs1 (centres undefined)	-3	-2%	-2%	-10%	-2
Cc1ccccc1C(=O)N1CCc2c(cnc(C)c2CNC(=O)c2ccc3c(c2)OCO3)C1	x	x	1%	x	x
COC(=O)[C@@H]1CCCN1Cc1ccc2c(c1)CN(Cc1ccc3c(c1)CCO3)CCO2	x	x	2%	x	x
O=C(Nc1ccccc1)c1cccnc1NCCc1ccccc1	-91*	-6%	15%	-7%	3
O=C(O)c1ccc(N2Cc3ccccc3C2)cc1O	3	-23%	x	4µM*	-5
COc1cc(C(=O)NNC(=O)CNC(=O)c2ccc(Br)o2)cc(OC)c1OC	-3	0%	-3%	12%	6
Cc1ncc2c(c1CNS(=O)(=O)N(C)C)CCN(C(=O)/C=C/c1cccc(F)c1)C2	x	x	0%	x	x
c1csc(-c2nnc(NC3CCCCC3)c3ccccc23)c1	2	-10%	32µM*	-12%	-2
CNS(=O)(=O)c1ccc2nc(NC(=O)/C=C/c3ccco3)sc2c1	-1	-3%	u	8%	-62*
CC1(C(=O)NC2CCCCC2)CCC(=O)N1Cc1cccnc1 (centres undefined)	1	3%	5%	1%	7
NC(=O)Nc1cc(Cl)ccc1Cl	-85*	5%	-1%	6%	-8
Cc1ccc(CSc2nc3sc(C)c(C)c3c(=O)n2Cc2ccco2)cc1	-31*	-7%	x	x	2
